HCMV antiviral – qHTS Assay for inhibitors of the human cytomegalovirus (HCMV) | HFF cells, HCMV-luciferase reporter, 72 h; active compounds read low | activity change, negative = inhibition, % at 57.5 µM | 410,000 compounds, 4.5% hits; in the data active means activity change below about -60%; inconclusive means no clear call, values can overlap the other calls; inactive means above about -39%
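HFF cells seeded 16 h at 37C, treated with compounds, infected with luciferase-reporter HCMV at MOI 1 PFU/cell; luciferase read at 72 h post infection, normalized to buffer-only and Salinomycin controls.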
FMDV antiviral – High Throughput Screening for Foot and Mouth Disease Virus Antivirals | AID 1159524, 2015 | Potency, µM (top dose mostly 57.9 µM), usual class: inhibitors | 410,000 compounds, 1.2% hits | FMDV antiviral cell-based qHTS; calls by dose curve; tested in HEK293T cells; further: read-out not given here; nearly all actives have a fitted effect of over 45% in size
LASV entry inh – qHTS for Inhibitors of binding or entry into cells for Lassa Virus | Potency, µM (series often up to 37.9 µM), most hits filed as inhibitors | 300,000 compounds, 1.2% hits | Lassa virus pseudotype entry inhibition, cell reporter; calls by dose curve; tested in HEK293 cells; further: nearly all actives have a fitted effect of over 50% in size
Marburg entry inh – qHTS for inhibitors of binding or entry into cells for Marburg Virus; Marburg virus pseudotyped entry inhibition, cell reporter; 300,000 compounds, 1.8% hits; Potency, µM (top dose mostly 37.8 µM), usual class: inhibitors; calls by dose curve; tested in HEK293 cells
Of the large screens only hits and unclear results are named; the others gave an inactive call; ! = not confirmed by another sample. Rows were chosen to be rich in hits. Some 6.2% of all compounds tested hit in one or more screens of this group.

COc1cccc(NS(=O)(=O)c2ccc3c(c2)CCN3C(C)=O)c1	HCMV antiviral -64, Marburg entry inh inconclusive
CCCN(CCC)S(=O)(=O)c1ccc(C(=O)Nc2nc3c(s2)CCc2ccccc2-3)cc1	HCMV antiviral -72.1, LASV entry inh inconclusive, Marburg entry inh inconclusive
COc1ccc(NS(=O)(=O)c2ccc3c(c2)CC(C)N3C(=O)C2CCC2)cc1OC (stereo not given)	HCMV antiviral -78, FMDV antiviral inconclusive, LASV entry inh inconclusive (no result: Marburg entry inh)
CC1CCC(NC(=O)c2nn(C)c3c2CS(=O)(=O)c2ccccc2-3)CC1 (stereo not given)	none (no result: LASV entry inh, Marburg entry inh)
CCn1cc(C(=O)NCCN(C)C)c(=O)c2cc(F)c(N3CCN(C)CC3)cc21	Marburg entry inh 11µM
N#CCCn1c(=O)c(-c2ccccc2)nc2cnc(Oc3ccccc3)nc21	none (no result: HCMV antiviral, LASV entry inh, Marburg entry inh)
CSC(SC)=C(C#N)C(=O)c1ccccc1	FMDV antiviral 16µM, LASV entry inh inconclusive
COc1ccc(OC)c(-n2c(=O)c3ccccc3c3ccccc3c2=O)c1	FMDV antiviral 25.1µM
COc1cccc(-n2ccnc2SCC(=O)Nc2c(C)cc(C)cc2C)c1	HCMV antiviral -102 (no result: Marburg entry inh)
Cc1cc(N2CCOCC2)ccc1/C=C1\NC(=O)N(Cc2ccccc2F)C1=O	LASV entry inh inconclusive
COc1ccc(OCc2nn3c(Cn4cnc5ccccc54)nnc3s2)cc1	HCMV antiviral -68, FMDV antiviral inconclusive, Marburg entry inh inconclusive
O=C(Cn1c(=O)nc(-c2ccccc2)c2ccccc21)NCc1ccc(Cl)cc1	HCMV antiviral -94, LASV entry inh inconclusive (no result: Marburg entry inh)
COC1=CC(=O)c2c(ccc3ncnc(N)c23)C1=O	HCMV antiviral -98.7, FMDV antiviral 2.51µM, LASV entry inh inconclusive, Marburg entry inh inconclusive
O=C(c1ccccc1F)N1CCN(S(=O)(=O)c2ccc3ccccc3c2)CC1	none (no result: LASV entry inh, Marburg entry inh)
c1ccc(CCNc2ncnc3ccccc23)cc1	HCMV antiviral -89 (no result: LASV entry inh, Marburg entry inh)
CCOP(=S)(OCC)N1CCOCCOCCN(P(=S)(OCC)OCC)CCOCCOCC1	LASV entry inh inconclusive, Marburg entry inh 10µM
CC(=O)c1cc(C)c(OC(=O)c2ccccc2)c(C)c1	FMDV antiviral inconclusive, LASV entry inh inconclusive
CCOc1ccc2[nH]c(=O)c(CN(CCO)Cc3nnnn3CCc3ccccc3)cc2c1	none
Cc1cccc(C(=O)OCC(=O)N2c3ccccc3CC2C)c1C (stereo not given)	none (no result: LASV entry inh, Marburg entry inh)
CCN(c1ccccc1)S(=O)(=O)c1ccc(C(=O)Nc2nnc(-c3ccco3)o2)cc1	HCMV antiviral -77, FMDV antiviral inconclusive (no result: LASV entry inh, Marburg entry inh)
CN(C)c1cc[n+](CC(=O)Nc2ccc(Cl)c([N+](=O)[O-])c2)cc1	HCMV antiviral -96, Marburg entry inh inconclusive
Cn1cc(S(=O)(=O)c2cccc(Cl)c2)c(=O)c2cc(F)c(N3CCCCC3)cc21	HCMV antiviral -61 (no result: Marburg entry inh)
COc1cc(N)c2ncccc2c1OC	none
O=C(CC(c1ccccc1)c1cc(Br)ccc1O)NCCN1CCOCC1 (stereo not given)	Marburg entry inh inconclusive
CC1(C)CC(=O)C2=C(C1)N1C(=C(C#N)C2c2ccccc2Cl)N=C(N)c2ccccc21 (stereo not given)	FMDV antiviral inconclusive, Marburg entry inh inconclusive
Cc1cc([N+](=O)[O-])cc2ncccc12	none
CC(=O)NC(=S)NNC(=O)COc1ccc(Br)cc1	none (no result: LASV entry inh, Marburg entry inh)
CC(C)n1nnnc1C1c2ccccc2C(=O)N1Cc1cccc(F)c1 (stereo not given)	none (no result: LASV entry inh, Marburg entry inh)
Cc1cc(C)c(C#N)c(=N)o1	FMDV antiviral inconclusive
CCOC(=O)[C@]12Cc3cc(OC)ccc3[C@H]1N(C1CCCCC1)C(=O)c1ccccc12	HCMV antiviral -101, FMDV antiviral 8.9µM (no result: LASV entry inh, Marburg entry inh)
O=C(NOCc1ccccc1)OCc1ccccc1	none (no result: LASV entry inh, Marburg entry inh)
Nc1[nH]n2c(=O)c3c(nc2c1N=Nc1ccc(Cl)cc1)CCCC3	HCMV antiviral -95.3
c1ccc(C2=Nn3c(nnc3-c3cc(-c4ccccc4)n[nH]3)SC2)cc1	FMDV antiviral inconclusive, LASV entry inh 16µM, Marburg entry inh inconclusive
CC(C)CCn1c(SCc2ccc(Cl)cc2)nc2c1c(=O)[nH]c(=O)n2C	LASV entry inh inconclusive (no result: FMDV antiviral)
O=C1CS/C(=N/N=C/c2ccncc2)N1	none
CNS(=O)(=O)c1cc(-c2nnc(Nc3ccc(NC(C)=O)cc3)c3ccccc23)ccc1C	HCMV antiviral -66, Marburg entry inh inconclusive
COc1ccc(Cl)cc1C(=O)OCC(=O)NC1CCCC(C)C1C (stereo not given)	FMDV antiviral inconclusive
N#Cc1ccc(CSc2nnc(-c3ccccn3)n2-c2ccccc2)cc1	LASV entry inh inconclusive, Marburg entry inh inconclusive
COc1cc2c(cc1O)CC[C@@H]1[C@@H]2CC[C@]2(C)[C@@H](O)CC[C@@H]12	LASV entry inh inconclusive (no result: HCMV antiviral)
CCN(CC)c1cc(C)c2cc(NC(=O)/C=C/c3ccccc3Cl)ccc2n1	HCMV antiviral -106.5
Cc1c(Cl)cccc1NC(=O)Cn1c(=O)nc(-c2ccccc2)c2ccccc21	HCMV antiviral -87, FMDV antiviral 10µM (no result: Marburg entry inh)
CC(NCc1ccncc1)C12CC3CC(CC(C3)C1)C2 (stereo not given)	none
COc1ccc(-c2cc(C(=O)OC(C)C(=O)c3ccccc3)c3cccc(Cl)c3n2)cc1 (stereo not given)	none
CC(C)(C)n1nnnc1C(c1ccnc2ccccc12)N1CCC2(CC1)C(=O)NCN2c1ccccc1 (stereo not given)	none (no result: LASV entry inh, Marburg entry inh)
O=C(Nc1ccccc1SCC1CSc2nc3ccccc3c(=O)n21)c1ccccc1 (stereo not given)	HCMV antiviral -70, LASV entry inh inconclusive, Marburg entry inh inconclusive
CC1(Oc2ccccc2)CCN(Cc2ccc(-c3ccccn3)cc2)C1 (stereo not given)	none (no result: LASV entry inh, Marburg entry inh)
Cc1[nH]c(-c2ccco2)nc1C(=O)O	HCMV antiviral -110.5
CS(=O)(=O)N1CCC2(CCCN(c3ccncc3)C2)CC1	none (no result: HCMV antiviral, LASV entry inh, Marburg entry inh)
CCCCCCCc1cc2ccccc2c2c(C(=O)OC)c(C(=O)OC)c(C(=O)OC)n12	LASV entry inh inconclusive (no result: HCMV antiviral, FMDV antiviral)
CCN=c1scc(-c2cccs2)n1/N=C/c1cc(OC)ccc1O	HCMV antiviral -95, LASV entry inh inconclusive, Marburg entry inh inconclusive
Clc1ccccc1/C=C/c1ccnc2ccccc12	none (no result: LASV entry inh, Marburg entry inh)
CCOc1cc2c(cc1O)C(=NO)CC1C2CCC2(C)C(O)CCC12 (stereo not given)	HCMV antiviral -76, LASV entry inh inconclusive, Marburg entry inh inconclusive
CC(Sc1nnc(C2CC2)n1C)C(=O)Nc1ccc2c(c1)CCC2 (stereo not given)	none (no result: LASV entry inh, Marburg entry inh)
N=c1ccn(Cc2ccccc2Cl)cc1	HCMV antiviral -85, FMDV antiviral inconclusive, Marburg entry inh inconclusive
CC(C)c1cc2cc3ccc(=O)oc3cc2o1	Marburg entry inh inconclusive
